Data on ten compounds can be found in PubChem BioAssay (EPA / NIEHS).

Records with an inconclusive call do not appear. The source made the active and inactive calls. The calls were made as follows: active = hit-call score of the fitted dose curve at least 0.9, where 1 is the maximum; inconclusive = response in the unintended direction; inactive = score below 0.9.

The target of assay [1] is rat Serotonin, 5-Hydroxytryptamine Receptor (5HT), Non-Selective Binding, Htr1a (gene 24473) (UniProt P19327). The assay is described as follows: NVS_GPCR_r5HT_NonSelective: NovaScreen (NVS) G Protein-Coupled Receptor Assay for rat Serotonin, 5-Hydroxytryptamine Receptor (5HT), Non-Selective Binding (AID 2283295). The method, boiled down: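 Radioligand displacement on rat cortical membranes, 1 h incubation, filter-based scintillation counting. Primary duplicates at 25 uM, actives retested in concentration series; loss of signal fitted against DMSO as baseline.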

Assay [2] addresses Metabotropic glutamate receptor 1 (Rattus norvegicus) (UniProt P23385). In words: NVS_GPCR_rmMGluR1: NovaScreen (NVS) G Protein-Coupled Receptor Assay for rat Glutamate Metabotropic Receptor 1 (MGluR1) (AID 2283305). The essentials:
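Rat cerebellum membrane preparation, radioligand displacement binding read by filter-based scintillation counting 1 hour after dosing. Initial duplicate single-point screen at 25 uM, then concentration-response up to 50 uM; loss of signal versus DMSO baseline scored.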

In the next assay the target is Adra2b (gene 24174) (UniProt P19328). In words: NVS_GPCR_rmAdra2B: NovaScreen (NVS) G Protein-Coupled Receptor Assay for hybird cells Adrenergic, Alpha 2B Receptor (Adra2B) (AID 2283306). The method, boiled down:
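Radioligand filter-binding assay on membrane proteins from neuroglioma/blastoma hybrid cells (rodent), 1 h after dosing; scintillation counting, loss of signal vs DMSO. Primary screen in duplicate at 25 uM, actives then run in concentration series.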

Assay [3] concerns the target rat Neurokinin-1 Receptor (NK1), Tacr1 (gene 24807) (UniProt P14600). In words: NVS_GPCR_rNK1: NovaScreen (NVS) G Protein-Coupled Receptor Assay for rat Neurokinin-1 Receptor (NK1) (AID 2283309). The essentials: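 Rat submaxillary gland membranes; radioligand displacement read by filter-based scintillation counting after 1 h. Primary screen in duplicate at 25 uM; actives retested in concentration series; loss of binding fitted versus DMSO.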

Assay [4] deals with rat Somatostatin Receptor (SST), Sstr1 (gene 25033) (UniProt P28646). In words: NVS_GPCR_rSST: NovaScreen (NVS) G Protein-Coupled Receptor Assay for rat Somatostatin Receptor (SST) (AID 2283314). The method, boiled down:
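Rat forebrain membranes; radioligand displacement read by filter-based scintillation counting 1 h after dosing. Primary screen in duplicate at 25 uM. Actives (e.g., 30% inhibition) were rerun as concentration-response to 50 uM max and fitted against DMSO.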

Assay [5] is described as follows: NVS_IC_rCaDHPRCh_L: NovaScreen (NVS) Ion Channel Assay for rat Calcium Channel, Type L, Dihydropyridine Site (CaDHPRCh_L) (AID 2283320). The essentials: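 Radioligand binding to dihydropyridine site on rat cortical membranes, filter-based scintillation counting, 1 h after dosing. Screened in duplicate at 25 uM; actives rerun in concentration-response up to 50 uM. Loss of signal versus DMSO baseline.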

Assay [6] deals with Sodium channel protein type 1 subunit alpha (Rattus norvegicus) (UniProt P04774). The assay is described as follows: NVS_IC_rNaCh_site2: NovaScreen (NVS) Ion Channel Assay for rat Sodium Channel, Site 2 (NaCh) (AID 2283322).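 Also: hit means loss of radioligand binding signal relative to DMSO so AC50 marks displacement.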 The essentials: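 Membranes: rat forebrain. Format: competitive radioligand displacement, filter separation, scintillation readout, 1 h exposure. Primary screen in duplicate at 25 uM; actives retested in concentration series.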

In assay [7] the target is rat Neonicotinoid receptor (NNR), Chrna7 (gene 25302) (UniProt Q05941). In words: NVS_LGIC_rNNR_BungSens: NovaScreen (NVS) Ligand-Gated Ion Channel Assay for rat Neonicotinoid receptor (NNR) (AID 2283315). The essentials: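 Radioligand displacement binding on rat cortical membranes, 2.5 h incubation, filtration and scintillation counting. Loss of specific binding fitted relative to DMSO.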

In assay [8] the target is rat Neurokinin-3 Receptor (NK3), Tacr3 (gene 24808) (UniProt P16177). The assay is described as follows: NVS_GPCR_rNK3: NovaScreen (NVS) G Protein-Coupled Receptor Assay for rat Neurokinin-3 Receptor (NK3) (AID 2283310). The method, boiled down:
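Rat cortical membranes; radioligand binding with filtration and scintillation counting, 2 h after dosing. Primary screen in duplicate at 25 uM, then concentration-response up to 50 uM; loss of binding signal relative to DMSO.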

The target in assay [9] is rat Opioid Receptor, Non-selective Sodium (Na+) Binding, Oprm1 (gene 25601) (UniProt P33535). The assay is described as follows: NVS_GPCR_rOpiate_NonSelectiveNa: NovaScreen (NVS) G Protein-Coupled Receptor Assay for rat Opioid Receptor, Non-selective Sodium (Na+) Binding (AID 2283311). The essentials:
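Rat forebrain membranes, radioligand displacement with filter scintillation counting, 1.5 h incubation. Screened in duplicate at 25 µM; hits then run in concentration-response up to 50 µM; loss of binding fitted versus DMSO.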

The target of assay [10] is rat Opioid Receptor, Non-selective Binding, Oprm1 (gene 25601) (UniProt P33535). In words: NVS_GPCR_rOpiate_NonSelective: NovaScreen (NVS) G Protein-Coupled Receptor Assay for rat Opioid Receptor, Non-selective Binding (AID 2283318). The method, boiled down: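 Rat forebrain membranes, cell-free radioligand binding with filter-based scintillation counting, read 1.5 h after dosing. Primary screen in duplicate at 25 uM; actives retested in concentration series. Loss of signal versus DMSO baseline scored.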

The test system of assay [11] is rat Adrenergic, Alpha 1B Receptor (Adra1B), gene 24173. In words: NVS_GPCR_rAdra1B: NovaScreen (NVS) G Protein-Coupled Receptor Assay for rat Adrenergic, Alpha 1B Receptor (Adra1B) (AID 2283297). The method, boiled down: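 Rat liver membranes, radioligand displacement with filter-based scintillation detection, 1 h incubation. Primary screen in duplicate at 25 uM; actives retested in concentration series; activity relative to DMSO.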

For assay [12], the target named is rat Histamine Receptor (H3), Hrh3 (gene 85268) (UniProt Q9QYN8). In words: NVS_GPCR_rH3: NovaScreen (NVS) G Protein-Coupled Receptor Assay for rat Histamine Receptor (H3) (AID 2283303). The essentials:
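Rat forebrain membranes incubated 1 h with compound; radioligand displacement measured by filter-based scintillation counting. Single-concentration duplicates at 25 µM, then concentration-response up to 50 µM, relative to DMSO.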

Assay [13] addresses rat Glutamate Metabotropic Receptor 5 (MGluR5), Grm5 (gene 24418) (UniProt P31424). The assay is described as follows: NVS_GPCR_rmMGluR5: NovaScreen (NVS) G Protein-Coupled Receptor Assay for rat Glutamate Metabotropic Receptor 5 (MGluR5) (AID 2283307). The method, boiled down:
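Rat whole-brain membrane preparation; filter-based radioligand binding read by scintillation counting, 1.5 h after dosing. Single-point screen at 25 uM in duplicate; hits over threshold (e.g. 30% inhibition) retested in concentration-response up to 50 uM; loss of signal vs DMSO.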

The target in assay [14] is rat Vasopressin 1 Receptor (V1), Avpr1a (gene 25107) (UniProt P30560). The assay is described as follows: NVS_GPCR_rV1: NovaScreen (NVS) G Protein-Coupled Receptor Assay for rat Vasopressin 1 Receptor (V1) (AID 2283316). The method, boiled down:
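Radioligand binding on rat liver membranes, 1.5 h incubation, filter-based scintillation counting. Single 25 uM screen in duplicate; chemicals meeting threshold (e.g. 30% inhibition) run in concentration-response up to 50 uM.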

In assay [15] the target is rat Gamma-Aminobutyric Acid Type B Receptor (GABBR), Gabbr1 (gene 81657) (UniProt Q9Z0U4). The assay is described as follows: NVS_GPCR_rGABBR: NovaScreen (NVS) G Protein-Coupled Receptor Assay for rat Gamma-Aminobutyric Acid Type B Receptor (GABBR) (AID 2283301). The essentials:
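Radioligand displacement on rat cortical membranes, 1 h, filter-based scintillation counting. Primary screen at 25 uM in duplicate; compounds passing threshold re-tested in concentration-response up to 50 uM; loss of binding fitted against DMSO.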

The target of assay [16] is rat Adrenergic, Alpha 1A Receptor (Adra1A), Adra1a (gene 29412) (UniProt P43140). The assay is described as follows: NVS_GPCR_rAdra1A: NovaScreen (NVS) G Protein-Coupled Receptor Assay for rat Adrenergic, Alpha 1A Receptor (Adra1A) (AID 2283296). The method, boiled down: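 Rat cortical membranes pretreated with chlorethyl clonidine; competitive radioligand displacement, 1 h. Filter-based scintillation counting. Primary screen in duplicate at 25 uM, actives followed in concentration series.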
rat Adrenergic, Alpha 1A Receptor (Adra1A), Adra1a (gene 29412), sequence (P43140 whole entry, looked up): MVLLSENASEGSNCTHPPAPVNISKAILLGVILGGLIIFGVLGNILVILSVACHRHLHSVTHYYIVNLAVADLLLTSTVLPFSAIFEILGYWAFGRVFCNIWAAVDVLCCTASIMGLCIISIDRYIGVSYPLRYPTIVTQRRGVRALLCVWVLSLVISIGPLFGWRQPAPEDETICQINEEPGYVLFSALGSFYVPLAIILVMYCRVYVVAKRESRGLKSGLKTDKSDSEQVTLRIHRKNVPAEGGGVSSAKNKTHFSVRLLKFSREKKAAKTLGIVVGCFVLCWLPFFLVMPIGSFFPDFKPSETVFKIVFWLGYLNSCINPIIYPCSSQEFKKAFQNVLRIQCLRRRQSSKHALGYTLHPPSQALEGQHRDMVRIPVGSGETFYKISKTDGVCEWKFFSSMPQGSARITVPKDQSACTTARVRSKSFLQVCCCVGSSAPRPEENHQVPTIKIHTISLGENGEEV

rat Neurokinin-1 Receptor (NK1), Tacr1 (gene 24807), sequence (P14600 whole entry, looked up): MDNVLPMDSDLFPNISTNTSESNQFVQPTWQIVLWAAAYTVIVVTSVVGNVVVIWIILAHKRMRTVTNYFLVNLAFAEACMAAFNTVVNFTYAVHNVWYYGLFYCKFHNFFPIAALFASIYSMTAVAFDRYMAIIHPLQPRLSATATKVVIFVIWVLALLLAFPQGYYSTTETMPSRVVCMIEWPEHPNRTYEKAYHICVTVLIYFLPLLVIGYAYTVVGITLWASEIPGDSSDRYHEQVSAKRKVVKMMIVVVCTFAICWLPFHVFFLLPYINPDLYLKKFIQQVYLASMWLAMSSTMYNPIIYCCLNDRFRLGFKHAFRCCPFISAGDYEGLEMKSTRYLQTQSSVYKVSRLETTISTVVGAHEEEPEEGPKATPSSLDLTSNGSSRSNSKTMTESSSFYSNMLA
Adra2b (gene 24174), sequence (P19328 whole entry, looked up): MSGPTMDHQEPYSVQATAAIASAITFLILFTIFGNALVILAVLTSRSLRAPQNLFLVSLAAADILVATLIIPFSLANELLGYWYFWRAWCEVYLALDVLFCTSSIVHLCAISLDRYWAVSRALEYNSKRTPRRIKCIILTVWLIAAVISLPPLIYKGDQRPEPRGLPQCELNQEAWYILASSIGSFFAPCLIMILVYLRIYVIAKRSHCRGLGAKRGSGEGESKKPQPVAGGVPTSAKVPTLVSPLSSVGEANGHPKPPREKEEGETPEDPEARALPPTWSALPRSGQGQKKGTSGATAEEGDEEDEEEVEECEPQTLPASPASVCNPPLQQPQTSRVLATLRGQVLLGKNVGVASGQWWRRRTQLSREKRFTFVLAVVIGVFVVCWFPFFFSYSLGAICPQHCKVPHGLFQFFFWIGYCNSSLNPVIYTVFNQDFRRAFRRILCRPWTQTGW
rat Neonicotinoid receptor (NNR), Chrna7 (gene 25302), sequence (Q05941 whole entry, looked up): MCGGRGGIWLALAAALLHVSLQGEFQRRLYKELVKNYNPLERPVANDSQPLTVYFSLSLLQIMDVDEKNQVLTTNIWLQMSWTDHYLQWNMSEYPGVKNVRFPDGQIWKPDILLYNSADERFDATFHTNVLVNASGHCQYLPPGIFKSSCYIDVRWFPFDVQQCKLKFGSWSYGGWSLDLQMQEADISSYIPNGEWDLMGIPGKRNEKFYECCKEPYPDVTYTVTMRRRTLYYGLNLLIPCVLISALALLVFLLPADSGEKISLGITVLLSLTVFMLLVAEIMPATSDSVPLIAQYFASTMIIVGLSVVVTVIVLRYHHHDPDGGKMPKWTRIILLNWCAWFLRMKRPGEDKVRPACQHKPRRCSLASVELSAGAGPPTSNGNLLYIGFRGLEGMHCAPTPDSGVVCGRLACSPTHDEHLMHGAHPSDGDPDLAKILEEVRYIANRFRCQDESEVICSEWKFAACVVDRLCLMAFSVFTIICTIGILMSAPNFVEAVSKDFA
rat Opioid Receptor, Non-selective Sodium (Na+) Binding, Oprm1 (gene 25601), sequence (P33535 whole entry, looked up): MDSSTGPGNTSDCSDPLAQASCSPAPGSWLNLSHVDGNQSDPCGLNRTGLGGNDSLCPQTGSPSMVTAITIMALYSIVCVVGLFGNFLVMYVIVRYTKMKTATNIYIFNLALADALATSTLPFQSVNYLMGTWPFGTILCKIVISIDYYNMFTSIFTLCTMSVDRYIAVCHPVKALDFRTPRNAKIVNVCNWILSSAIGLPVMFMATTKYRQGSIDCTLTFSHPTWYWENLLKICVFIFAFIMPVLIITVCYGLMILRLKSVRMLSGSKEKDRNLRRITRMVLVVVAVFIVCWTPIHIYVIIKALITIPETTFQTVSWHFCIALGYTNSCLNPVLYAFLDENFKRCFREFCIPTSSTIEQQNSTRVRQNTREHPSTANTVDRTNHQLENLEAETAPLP
rat Opioid Receptor, Non-selective Binding, Oprm1 (gene 25601), sequence (P33535 whole entry, looked up): as above
rat Vasopressin 1 Receptor (V1), Avpr1a (gene 25107), sequence (P30560 whole entry, looked up): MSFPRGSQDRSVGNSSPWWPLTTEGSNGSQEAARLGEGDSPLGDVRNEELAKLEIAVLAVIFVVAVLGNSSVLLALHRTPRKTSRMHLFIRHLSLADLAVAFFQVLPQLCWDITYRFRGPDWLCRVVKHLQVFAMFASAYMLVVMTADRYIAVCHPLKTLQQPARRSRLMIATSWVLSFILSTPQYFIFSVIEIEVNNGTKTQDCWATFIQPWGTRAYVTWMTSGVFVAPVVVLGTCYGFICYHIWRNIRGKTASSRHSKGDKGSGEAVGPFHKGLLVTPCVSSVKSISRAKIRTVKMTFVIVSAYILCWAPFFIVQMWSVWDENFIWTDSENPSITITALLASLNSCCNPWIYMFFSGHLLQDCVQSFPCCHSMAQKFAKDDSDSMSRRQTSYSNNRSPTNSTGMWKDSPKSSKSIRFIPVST
rat Serotonin, 5-Hydroxytryptamine Receptor (5HT), Non-Selective Binding, Htr1a (gene 24473), sequence (P19327 whole entry, looked up): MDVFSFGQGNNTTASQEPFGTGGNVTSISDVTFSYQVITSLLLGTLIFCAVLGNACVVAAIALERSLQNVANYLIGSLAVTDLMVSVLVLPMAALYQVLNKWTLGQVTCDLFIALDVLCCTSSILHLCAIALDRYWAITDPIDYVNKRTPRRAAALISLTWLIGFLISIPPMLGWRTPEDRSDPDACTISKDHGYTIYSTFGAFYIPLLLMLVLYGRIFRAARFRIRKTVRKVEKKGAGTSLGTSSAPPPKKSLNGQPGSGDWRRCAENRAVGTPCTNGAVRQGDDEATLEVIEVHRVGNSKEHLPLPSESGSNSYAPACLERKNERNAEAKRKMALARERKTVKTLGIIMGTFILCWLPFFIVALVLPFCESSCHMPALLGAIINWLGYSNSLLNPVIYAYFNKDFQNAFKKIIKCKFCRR
rat Gamma-Aminobutyric Acid Type B Receptor (GABBR), Gabbr1 (gene 81657), sequence (Q9Z0U4 whole entry, looked up): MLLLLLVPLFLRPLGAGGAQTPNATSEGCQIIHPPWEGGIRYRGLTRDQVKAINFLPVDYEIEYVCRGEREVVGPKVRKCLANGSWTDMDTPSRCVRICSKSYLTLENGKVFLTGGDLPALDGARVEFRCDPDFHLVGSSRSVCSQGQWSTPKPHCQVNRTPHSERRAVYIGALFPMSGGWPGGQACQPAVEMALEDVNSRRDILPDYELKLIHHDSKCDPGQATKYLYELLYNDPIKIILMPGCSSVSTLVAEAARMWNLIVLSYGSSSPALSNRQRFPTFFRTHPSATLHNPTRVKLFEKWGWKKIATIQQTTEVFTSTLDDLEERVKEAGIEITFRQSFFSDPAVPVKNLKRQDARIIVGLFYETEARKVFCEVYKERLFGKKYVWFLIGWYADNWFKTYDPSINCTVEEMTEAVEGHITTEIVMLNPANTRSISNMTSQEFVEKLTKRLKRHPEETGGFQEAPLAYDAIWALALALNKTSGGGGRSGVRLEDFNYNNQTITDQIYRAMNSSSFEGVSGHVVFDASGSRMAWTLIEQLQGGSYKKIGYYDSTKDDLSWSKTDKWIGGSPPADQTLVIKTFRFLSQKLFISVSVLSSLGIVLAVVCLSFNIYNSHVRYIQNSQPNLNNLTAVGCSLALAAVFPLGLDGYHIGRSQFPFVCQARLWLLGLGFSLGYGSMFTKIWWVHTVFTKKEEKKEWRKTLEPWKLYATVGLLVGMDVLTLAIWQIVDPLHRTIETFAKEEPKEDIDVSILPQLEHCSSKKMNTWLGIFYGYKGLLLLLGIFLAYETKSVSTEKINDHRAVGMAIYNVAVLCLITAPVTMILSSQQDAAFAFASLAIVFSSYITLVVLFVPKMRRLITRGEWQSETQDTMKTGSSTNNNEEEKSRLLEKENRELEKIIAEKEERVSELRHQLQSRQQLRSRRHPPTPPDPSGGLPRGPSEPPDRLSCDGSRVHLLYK
rat Somatostatin Receptor (SST), Sstr1 (gene 25033), sequence (P28646 whole entry, looked up): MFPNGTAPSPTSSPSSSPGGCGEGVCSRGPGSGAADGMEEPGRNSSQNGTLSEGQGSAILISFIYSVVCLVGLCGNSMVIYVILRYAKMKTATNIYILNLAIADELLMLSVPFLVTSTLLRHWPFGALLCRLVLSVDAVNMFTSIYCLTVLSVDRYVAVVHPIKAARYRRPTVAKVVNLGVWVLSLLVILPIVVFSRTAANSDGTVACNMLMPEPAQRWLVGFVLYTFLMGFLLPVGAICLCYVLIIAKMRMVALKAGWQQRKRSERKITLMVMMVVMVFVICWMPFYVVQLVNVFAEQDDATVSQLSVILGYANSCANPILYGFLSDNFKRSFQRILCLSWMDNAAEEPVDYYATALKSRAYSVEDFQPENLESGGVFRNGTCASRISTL

By AC50 is commonly meant the concentration at which the activity in the assay is half-maximal. For `CCOC(=O)O[C@H](C)OC(=O)c1ccc2c(c1)cc(C(=O)NC1CCN(C(C)C)CC1)n2Cc1cc(-c2ccc(Cl)s2)on1`, the AC50 was 11.1 µM (active) in [1]; 17 µM (active) in assay [2]; 15.4 µM (active) with Adra2b (gene 24174); 32.1 µM (active) in assay [3]; 14.9 µM (active) in assay [4]; 9.36 µM (active) in assay [5]. In [6], the half-maximal activity concentration (AC50) is 9.62 µM (active).

Take `CC(C)(C)c1csc(-c2cc3cc(OCc4ccccc4CC(=O)O)ccc3o2)n1`: the compound was called inactive in assay [3] and in assay [7].

For the compound `NC(=O)c1nc(-c2cccc(-c3cc(F)ccc3OCC(F)(F)C(F)(F)F)c2)n[nH]1`, the AC50 in [6] is 0.574 µM (active).

`CN(C[C@@H](CC[N+]12CCC(C3CCCCC3)(CC1)CC2)c1ccc(Cl)c(Cl)c1)C(=O)c1cc(C(F)(F)F)cc(C(F)(F)F)c1`: the concentration at half-maximal activity (AC50) in assay [3] is 0.403 µM (active); in assay [8], 5.47 µM (active); in assay [9] it was 12.5 µM (active); in assay [10] it was 35.5 µM (active).

On to `Cc1occc1C(=O)Nc1ccc(C(=O)N2CCC(F)(F)/C(=C\C(=O)N3CCC(N4CCCCC4)CC3)c3ccccc32)cc1`, for which the call in [1], in assay [13] and in assay [14] was inactive. The AC50 was 3.24 µM (active) in [11]; 4.22 µM (active) in assay [12]; 1.25 µM (active) with Adra2b (gene 24174); 11.7 µM (active) in [3]; 5.68 µM (active) in [9]; 4.14 µM (active) in assay [7]. Also, the AC50 in [10] is 5.85 µM (active); in assay [6], 4.89 µM (active).

For the compound `Cc1ncc(CO)c(CO)c1O`, the compound was called inactive in assay [15].

For the compound `Clc1cc(Cl)c2c(c1)N=C1CCCCCN1C2`, the AC50 is 3.54 µM (active) in assay [16]; 5.42 µM (active) in assay [11]; 5.33 µM (active) with Adra2b (gene 24174); 5.61 µM (active) in assay [7]; 7.31 µM (active) in assay [10]; 6.64 µM (active) in assay [6].

Consider `CCCCOC(=O)c1ccc(O)cc1`, for which the call in assay [11] was inactive. The half-maximal activity concentration (AC50) in assay [9] was 25 µM (active).

For `O=C1O[C@H]([C@@H](O)CO)C(O)=C1O`, the AC50 in assay [14] was 6.57 µM (active).

On to `O=C(O)Cc1cc(I)c(Oc2ccc(O)c(I)c2)c(I)c1`, for which the call in assay [15], in assay [7] and in assay [10] was inactive.
